From PubChem
In the library only some 21% were active in any assay of this set; here they are far more common.
Shiga inhibitor – blocks Shiga toxin action in Vero cells; inhibition, % at 38.7 µM; 9.2% of 290,000 active; Vero cells, Shiga toxin protein synthesis inhibition reporter; in the data active = inhibition mostly above about 28%, no sharp cut-off; inactive = mostly below about 43%
Cycloheximide cs – counter-screen hit for Shiga toxin inhibitors, cycloheximide; max response, %; cell reporter, cycloheximide protein synthesis inhibition counterscreen; 12% of 300,000 active; AID 2314; in the data active = max response mostly above about 13%, no sharp cut-off; inactive = mostly below about 14%; also: read at 38.3 µM for the half of the compounds with a filed dose
NS1 function inh – influenza NS1 inhibition | Potency, µM (series often up to 46.1 µM) | 0.4% of 270,000 active; calls by dose curve; also: actives are rising curves; nearly all actives have a fitted effect of over 50% in size
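Read-out: OD600 growth recovery of NS1-expressing budding yeast. Cells grown overnight at 30C in -URA glucose medium, washed, resuspended and diluted 1:100 in 2% galactose assay medium, pH 6.0. Same strain lacking NS1 served as positive control.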
Pf growth 48h – P. falciparum growth inhibition at 48 hours (one generation); 5.9% of 310,000 active; P. falciparum luciferase growth in erythrocytes, 48 h; Potency, µM (titrated, usually from 28.7 µM), hits mostly inhibitors
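A one-generation exposure of luciferase-tagged malaria parasites in RPMI 1640/Albumax erythrocyte culture, 37 C and 5% CO2. Inhibition is inferred from decreased luminescence after adding detection reagent.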
Pf growth 96h – inhibits malaria parasite growth, 96 h; P. falciparum luciferase reporter growth, 96 h; Potency, µM (highest dose often 28.7 µM), hits mostly inhibitors; 6.9% of 320,000 active; AID 504834
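Luminescence readout: decreased luciferase signal marks inhibited growth of reporter-expressing P. falciparum in infected red cells (2% hematocrit, 0.05% parasitemia final), exposed to compound two generations (96 h, 37 C, 5% CO2).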
Numbers stand for hits; - = inactive; ? = inconclusive; . = no result given; + = active, no number; [ ] = another dose, or the depositor's remark. Unless noted, calls follow the shape of the dose curve; as a rule, active = well fitted inhibition curve with a large enough effect; inconclusive = small, poorly fitted or top-dose-only effect, or another doubt; inactive = no such curve, though single readings can be large or run the other way.

SMILES	Shiga inhibitor	Cycloheximide cs	NS1 function inh	Pf growth 48h	Pf growth 96h
CCCn1c2ccccc2c2cnn(CC(=O)NC3CCCCC3)c(=O)c21	-	-	-	-	-
CSCCC(NC(=O)CCC(=O)OCC(=O)[C@@]1(O)CCC2[C@@H]3CCC4=CC(=O)C=C[C@]4(C)C3[C@@H](O)C[C@@]21C)C(=O)O (stereo partly specified)	-	-	-	5.2µM	?
O=C(N/N=C\c1ccncc1)c1ccc(Cl)s1	-	-	-	-	13µM
COc1cccc(/C=C/C(=O)NCCc2ccc3c(c2)OCCO3)c1	-	-	-	-	?
Cc1cccc(-c2cc3nc(C)cc(NCCCN(C)C)n3n2)c1	-	-	-	10µM	-
Cc1cc(C(=O)Nc2cccc(C)c2C)n(-c2ccccc2)n1	51	24	-	-	-
COc1cc(-c2cc(-c3ccc(O)cc3)nc(N)c2C#N)ccc1O	-	-	?	?	5.86µM
O=C(NCc1ccco1)c1ccccc1-c1nc(-c2ccccc2)no1	-	-	-	.	-
CCc1ccc(NC(=O)Cn2nnc(C(=O)NCc3ccco3)c2N)cc1	-	-	-	-	?
CCN(CC)c1ccc(S(=O)(=O)N2CCOCC2)cc1NC(=O)Cn1nc(C)c([N+](=O)[O-])c1C	.	.	.	?	12µM
Cc1c(NC(=O)OC(C)C)sc(=S)n1C	-	-	-	-	-
COc1ccccc1C(=O)c1cc2ccc(O)cc2oc1=O	-	-	-	-	-
CCc1ccc(/C=C2/SC(=S)N(CCC(=O)NCCCN3CCOCC3)C2=O)cc1	91	48	-	?	?
CCCCN1c2ccccc2N(CCCO)c2cc(C)nnc21	-	13.7	-	?	?
COC(=O)C1CCN(C(=O)c2ccc3nc(-c4cccc(OC)c4)oc3c2)CC1	95.4	76.3	-	-	-
Cc1cc(Nc2ccc(C)c(Cl)c2)nc(N2CCOCC2)n1	-	7.5	-	?	?
Cc1nc(SCC(=O)c2ccc(Cl)cc2)c([N+](=O)[O-])[nH]1	-	-	-	-	-
CC/C(=C(\c1ccccc1)c1ccc(OCCN(C)C)cc1)c1ccccc1	.	.	-	13.1µM	?
COCCCNC(=O)c1ccccc1N(Cc1ccccc1)S(=O)(=O)c1ccccc1	-	-	-	?	?
CCC(/C=N/NC(=O)c1ccccc1F)CC	-	-	.	-	-
CCN(CC)c1ccc(C2NC(=O)NC(C)=C2C(=O)Nc2ccccc2)cc1 (stereo unspecified)	-	-	-	.	2.62µM
Cc1ccc(-n2ncc3c(N4CCN(c5ccccc5)CC4)ncnc32)c(C)c1	-	24	-	12µM	?
CCOC(=O)c1ccc(NC(=O)C2=C(C)Nc3nc(CCCO)nn3C2c2ccc(OC)cc2)cc1 (stereo unspecified)	66	44	-	?	?
CC(Sc1cccc[n+]1[O-])C(=O)Nc1ccc([N+](=O)[O-])cc1Cl (stereo unspecified)	-	-	.	-[5.75 µM]	-
COc1ccc(C2CC(c3ccc4ccccc4c3)=NN2C(=O)CN2CCC(C(N)=O)CC2)cc1 (stereo unspecified)	79	57	.	?	?
SMILES	Shiga inhibitor	Cycloheximide cs	NS1 function inh	Pf growth 48h	Pf growth 96h
COc1ccc(-c2cc(C(=O)Nc3c(C)n(C)n(-c4ccccc4)c3=O)c3ccccc3n2)c(OC)c1	-	-	-	12µM	15µM
Cc1c(O)c(CN(C)C)cc2c1oc(=O)c1ccccc12	-	-	-	4.1µM	2.1µM
Cc1cc(N=Nc2ccc(Cl)cc2)cc(CN2CCCC2)c1O	-	-	-	0.23µM	0.29µM
COc1ccc(C(NC(=O)CC(C)C)c2c(O)ccc3ccccc23)cc1 (stereo unspecified)	-	-	-	?	-
COc1ccc(NC(=O)/C(C#N)=C/c2ccc(Br)o2)cc1	52	22	-	-	-
Cc1ccc(C(=O)COC(=O)C2CCC2)cc1	48	36	-	-	-
Cc1ccc(NC(=O)c2cnccn2)cc1	72	34	.	-	?
CN(C)/C=C/C(=O)c1cnc(-c2ccccc2Cl)s1	87	45	-	-	-
O=C(NCC1CCCCC1)c1ccc(=O)[nH]c1	-	-	-	?	-
CCCNC(=O)C(=O)N/N=C/c1cccs1	-	21.3	-	-	-
CCCn1c(SCC(=O)Nc2nnc(C)s2)nnc1-c1ccoc1C	-	-	-	-	-[5.75 µM]
Cc1ccc(NC(=O)Nc2ccc([N+](=O)[O-])cc2)nc1	-	-	.	-	-
CC1(C)C2CCC1(C)C(NCC(O)COc1ccc(C#N)cc1)C2 (stereo unspecified)	-	-	-	.	4.1µM
CN(Cc1ccccc1)CC(O)COc1ccc(CNCCCOc2cccnc2)cc1 (stereo unspecified)	-	-	-	2.1µM	?
CCOc1ccc(NC(=S)NCc2nc3ccccc3[nH]2)cc1	-	-	.	-	-
Oc1ccc(-c2c(C3=CCCCC3)sc3ccccc23)cc1	-	-	-	-	?
COc1cccc(CNC(=O)CNC(=S)N(Cc2ccccc2)Cc2ccccc2F)c1	-	-	.	12µM	-
Cc1cc(C)cc(OCCOc2cccc(C=C3C(=O)NC(=O)NC3=O)c2)c1	55	18	-	-	-
CCOC(=O)C1=CCN(Cc2ccccc2)CC1	-	-	-	-	?
COc1ccc(OC)c(C2C=C(C34CC5CC(CC(C5)C3)C4)NC(=S)N2)c1 (stereo unspecified)	-	-	-	8.3µM	2.6µM
N#Cc1ccc(CO/N=C/c2ccccc2)cc1	76.3	40.9	.	-	-
CC(=O)Nc1ccc(C(=O)Nc2cccc(-c3cnc4ccccc4n3)c2)cc1	-	-	.	-	-
COc1ccc(-c2cc(C(F)(F)F)nc(S(=O)(=O)CCCC(=O)Nc3cccnc3Cl)n2)cc1OC	-	19	.	12µM	-
Cc1c(C(=O)OCC(=O)Nc2ccc(N3CCOCC3)cc2)oc2ccccc12	.	.	.	-	-
Nc1nc2ccc(S(=O)(=O)c3ccc4nc(N)sc4c3)cc2s1	-	-	-	-	-
SMILES	Shiga inhibitor	Cycloheximide cs	NS1 function inh	Pf growth 48h	Pf growth 96h
COc1cc(C(=O)OCC(=O)NCc2ccc(F)cc2)ccc1OCC(C)C	-	-	-	-	-
CCCC[C@H]1CCCO[C@@](C(=O)NCc2cc(C)n(C)n2)(C(F)(F)F)C1	-	-	.	.	.
O=C(O/N=C1\CCCc2ccccc21)C1CC1	-	-	.	-	-
CCCCN(C(=O)COc1ccc(C)cc1OC)c1c(N)n(CCC)c(=O)[nH]c1=O	-	-	-	-	-
O=C(CCN1C(=O)C2C3CC(C(Br)C3Br)C2C1=O)OCC(=O)c1ccccc1 (stereo unspecified)	-	-	-	-	?
CCc1ccc2[nH]c(=O)c(CN(CCN(C)C)C(=O)Nc3ccccc3OC)cc2c1	-	-	-	?	?
CC(C)(C)NC(=O)C(c1ccncc1)N(Cc1cccs1)C(=O)Cn1nnc(-c2ccc(F)cc2)n1 (stereo unspecified)	-	-	-	?	?
O=c1sc(/C=N/Nc2ccccc2)c(Cl)n1Cc1ccccc1	+	33	-	?	?
COC(=O)c1ccc(C23CC4(C2)[C@H](CN(Cc2ccc(-c5ccccc5)cc2)[C@@H]4c2ccccc2)C3c2ccccc2)cc1 (stereo partly specified)	-	-	-	?	?
Cc1ccc(-n2c(-c3cnccn3)n[nH]c2=S)c(Br)c1	-	-	-	-	-
CC(C)(C)C(=O)NC(c1ccccc1)c1c(O)ccc2ccccc12 (stereo unspecified)	-	-	-	4.7µM	?
